In PubChem BioAssay (EPA / NIEHS):
Records with an inconclusive call do not appear. The source made the active and inactive calls. The calls were made as follows, unless noted: active = hit-call score of the fitted dose curve at least 0.9, where 1 is the maximum; inactive = score below 0.9.

How the values were obtained:
[1] = CCTE_Mundy_HCI_Cortical_NOG_NeuriteLength: CCTE's Neurite Outgrowth Assay in rat cortical cells for Neurite Length, Mundy Lab (AID 2284213)
Method in brief: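 First, rat primary cortical cells were plated and, 2 h later, given test chemical as a 1/10 dilution. Finally, βIII-tubulin immunostaining enabled automated imaging of neurite length.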

[2] = CCTE_Mundy_HCI_Cortical_Synap_Neur_Matur_NeuriteLength: CCTE's Synaptogenesis and Neurite Maturation Assay in rat cortical cells for Neurite Length, Mundy Lab (AID 2284214)
Method in brief: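 Read-out: high-content imaging of MAP2-labelled neurites, with synaptophysin and Hoechst co-stain, in rat cortical cultures fixed at DIV 12. Activity fitted in positive direction relative to DMSO baseline.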

[3] = CCTE_Mundy_HCI_Cortical_Synap_Neur_Matur_NeuriteSpotCountPerNeuron: CCTE's Synaptogenesis and Neurite Maturation Assay in rat cortical cells for Neurite Spot Count per Neuron Count, Mundy Lab (AID 2284215)
Method in brief: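 Developing rat cortical neurons, with glia suppressed by AraC, are exposed to chemicals from DIV 7 to DIV 12. Automated fluorescence imaging of MAP2-labelled neurites and synaptophysin puncta yields a count per neuron, normalised against DMSO wells.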

[4] = CCTE_Mundy_HCI_Cortical_Synap_Neur_Matur_SynapseCount: CCTE's Synaptogenesis and Neurite Maturation Assay in rat cortical cells for Synapse Count, Mundy Lab (AID 2284218)
Method in brief: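 Read-out: synapse number per neuron, automated high-content imaging of fixed cells immunostained for MAP2 and synaptophysin plus Hoechst nuclei. Rat primary cortical cultures, AraC at DIV 5, chemical dosing DIV 7–12. Positive-direction fit relative to DMSO.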

[5] = CCTE_Mundy_HCI_Cortical_Synap_Neur_Matur_NeuriteCount: CCTE's Synaptogenesis and Neurite Maturation Assay in rat cortical cells for Neurite Count, Mundy Lab (AID 2284222);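 also: exposure from day 7 to day 12 in vitro with readout at day 12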
Method in brief: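 Primary rat cortical cells were plated, treated with AraC at DIV 5, then exposed to chemicals from DIV 7 through DIV 12. After fixation and immunostaining for MAP2 and synaptophysin, imaging quantified neurites, with DMSO as the negative control.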

[6] = CCTE_Mundy_HCI_Cortical_Synap_Neur_Matur_CellBodySpotCount: CCTE's Synaptogenesis and Neurite Maturation Assay in rat cortical cells for Cell Body Spot Count, Mundy Lab (AID 2284223)
Method in brief: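 Chemicals were applied to AraC-treated rat primary cortical cells at DIV 7 and measured at DIV 12. Fixed cells were labelled for MAP2, synaptophysin and nuclei, and high-content imaging gave cell body synaptophysin spot counts per neuron relative to DMSO.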

[7] = CCTE_Mundy_HCI_Cortical_NOG_NeuronCount: CCTE's Neurite Outgrowth Assay in rat cortical cells for Neuron Count, Mundy Lab (AID 2284236; active = hit-call score of the fitted dose curve at least 0.9, where 1 is the maximum;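 also: neurons counted by imaging betaIII-tubulin and Hoechst stained cortical cells; cells exposed to compound for about 48 hours before fixation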)
Method in brief: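 Read-out: neuron number by high-content imaging of betaIII-tubulin (Alexa Fluor-488) and Hoechst-labelled rat primary cortical cells.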

[8] = CCTE_Mundy_HCI_Cortical_NOG_BPCount: CCTE's Neurite Outgrowth Assay in rat cortical cells for Branch Point Count, Mundy Lab (AID 2284237)
Method in brief: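 Measured 50.33 h after dosing, this morphology endpoint uses rat primary cortical cultures labelled for betaIII-tubulin. Branch points are quantified by high-content imaging, with DMSO as negative control and baseline.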

[9] = CCTE_Mundy_HCI_hNP1_Casp3_7: CCTE's Caspase-Glo 3/7 Assay in human neuroprogenitor cells for Apoptosis, Mundy Lab (AID 2284240)
Method in brief: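 Luminescent caspase-3/7 readout, 26.5 h post-dose, in human neural progenitor cells from WA09 embryonic stem cells. Cells grew 40–44 h at 37 °C, 5% CO2 before chemical addition. Activity analysed as signal increase over DMSO baseline.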

[10] = CCTE_Mundy_HCI_Cortical_Synap_Neur_Matur_NeuronCount: CCTE's Synaptogenesis and Neurite Maturation Assay in rat cortical cells for Neuron Count, Mundy Lab (AID 2284242; active = hit-call score of the fitted dose curve at least 0.9, where 1 is the maximum)
Method in brief: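 Rat cortical cultures; AraC DIV 5; chemical dosing + media change DIV 7 to DIV 12 (288.33 h readout). Fix, Hoechst, anti-MAP2/anti-synaptophysin immunostain; HCI neuron count vs DMSO baseline.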

[11] = IUF_NPC2c_oligodendrocyte_migration_120hr: Leibniz Research Institute for Environmental Medicine (IUF) 120-hour Neural Progenitor Cell Migration Assay for Oligodendrocyte Migration (NPC2c) (AID 2284297);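 also: O4-positive oligodendrocyte migration distance divided by radial glia migration distance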
Method in brief: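 Using fetal brain neural progenitor spheres differentiating in N2 medium at 37C, compounds were present for 120 h. Oligodendrocyte migration distance, normalized to radial glia migration, was measured from imaged O4 staining.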

[12] = IUF_NPC2a_radial_glia_migration_120hr: Leibniz Research Institute for Environmental Medicine (IUF) 120-hour Neural Progenitor Cell Migration Assay for Radial Glia Migration (NPC2a) (AID 2284298)
Method in brief: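 Exposure of 0.3 mm primary hNPC spheres runs day 0 to 120 h with a half-volume medium change at day 3. Fixed cells get Hoechst staining; high-content analysis of nuclear positions yields radial glia migration distance per well, compared against DMSO controls.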

[13] = IUF_NPC2a_radial_glia_migration_72hr: Leibniz Research Institute for Environmental Medicine (IUF) 72-hour Neural Progenitor Cell Migration Assay for Radial Glia Migration (NPC2a) (AID 2284299)
Method in brief: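 Readout: mean of four manual brightfield measurements of radial glia migration distance (um) at 72 h. hNPC spheres (0.3 mm) exposed to 7 compound concentrations plus solvent control on PDL/laminin, 37C, 5% CO2; activity fitted relative to DMSO.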

[14] = IUF_NPC2b_neuronal_migration_120hr: Leibniz Research Institute for Environmental Medicine (IUF) 120-hour Neural Progenitor Cell Migration Assay for Neuron Migration (NPC2b) (AID 2284300)
Method in brief: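 Fetal human NPC spheres migrate on PDL/laminin during 120 h compound treatment; neuronal migration distance, glia-normalized, scored versus DMSO control.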

[15] = IUF_NPC3_neuronal_differentiation_120hr: Leibniz Research Institute for Environmental Medicine (IUF) 120-hour Neuronal Differentiation Assay (NPC3) (AID 2284301)
Method in brief: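 hNPC spheres, PDL/laminin, DMEM/F12 3:1 + 1% N2, 37C, 5% CO2; 7 concentrations + solvent control, 5 d exposure, half-change day 3. Fix 120 h; TUBB3/Hoechst ICC, CNN neuron calling; % neurons vs nuclei, DMSO-normalized.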

[16] = IUF_NPC4_neurite_length_120hr: Leibniz Research Institute for Environmental Medicine (IUF) 120-hour Neuronal Morphology Assay for Neurite Length (NPC4) (AID 2284302)
Method in brief: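 hNPC spheres (0.3 mm, fetal brain GW 16-19) on PDL/laminin, DMEM:F12 3:1 + 1% N2, 37C 5% CO2; 7 concs + solvent control, day 0-5, half medium change d3; fix 120 h, TUBB3 ICC, mean neurite length um vs DMSO.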

[17] = IUF_NPC5_oligodendrocyte_differentiation_120hr: Leibniz Research Institute for Environmental Medicine (IUF) 120-hour Oligodendrocyte Differentiation Assay (NPC5) (AID 2284304; active = hit-call score of the fitted dose curve at least 0.9, where 1 is the maximum;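 also: primary human fetal neural progenitor spheres plated to migrate and differentiate; share of O4-positive cells among Hoechst nuclei found by CNN image analysis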)
Method in brief: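 After plating on poly-D-lysine/laminin, fetal-derived hNPC spheres differentiated for 120 h at 37C in compound-containing N2 medium, refreshed by half on day 3. O4 immunostaining over Hoechst nuclei in the migration zone gave oligodendrocyte percentage relative to DMSO.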

[18] = IUF_NPC2-5_cytotoxicity_72hr: Cytotoxicity Assessment at 72 hours in the Leibniz Research Institute for Environmental Medicine (IUF) Neural Progenitor Cell Migration and Differentiation Assay for Cytotoxicity (NPC2-5) (AID 2284306; active = hit-call score of the fitted dose curve at least 0.9, where 1 is the maximum;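 also: LDH release into supernatant measured by resorufin fluorescence marking membrane damage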)
Method in brief: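 hNPC spheres (0.3 mm), PDL/laminin, DMEM/F12 3:1 + 1% N2; cpd from d0, 7 concs + SC, DMSO max 0.1%; half-medium refresh d3. Readout: supernatant LDH via resorufin fluorescence (RFU), 72 h; gain-of-signal fit.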

[19] = IUF_NPC2-5_cytotoxicity_120hr: Cytotoxicity Assessment at 120 hours in the Leibniz Research Institute for Environmental Medicine (IUF) Neural Progenitor Cell Migration and Differentiation Assay (NPC2-5) (AID 2284307; active = hit-call score of the fitted dose curve at least 0.9, where 1 is the maximum)
Method in brief: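 Membrane-integrity loss is quantified by LDH in supernatant after five days of exposure of migrating, differentiating human fetal NPC spheres; seven serially diluted concentrations are tested with DMSO kept at or below 0.1%.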

[20] = IUF_NPC2-5_cell_number_120hr: Cell Number Assessment at 120 hours in the Leibniz Research Institute for Environmental Medicine (IUF) Neural Progenitor Cell Migration and Differentiation Assay (NPC2-5) (AID 2284308);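 also: count of Hoechst-stained nuclei in migration zone around plated human neural progenitor spheres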
Method in brief: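 Seven-point serial dilutions plus solvent control were applied to plated 0.3 mm hNPC spheres at differentiation start, with medium half-replaced at day 3. Nuclei positive for Hoechst in the migration zone were enumerated at 120 h.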

[21] = IUF_NPC2-5_viability_120hr: Viability Assessment at 120 hours in the Leibniz Research Institute for Environmental Medicine (IUF) Neural Progenitor Cell Migration and Differentiation Assay (NPC2-5) (AID 2284312)
Method in brief: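 Human fetal neural progenitor spheres (0.3 mm) plated on poly-D-lysine/laminin in N2 differentiation medium, exposed 120 h with half-medium refresh at day 3. Viability by alamar blue resazurin fluorescence; 7 concentrations, DMSO max 0.1%.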

[22] = CCTE_Mundy_HCI_iCellGluta_NOG_NeuronCount: CCTE's Neurite Outgrowth Assay in iCellGluta cells for Neuron Count, Mundy Lab (AID 2284340; active = hit-call score of the fitted dose curve at least 0.9, where 1 is the maximum;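 also: cells fixed about 48 h after compound addition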)
Method in brief: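 Neuron count read by automated high-content imaging of Hoechst 33342 and betaIII-tubulin/Alexa Fluor-488 labelling in human iPSC glutamatergic neurons. Activity fitted relative to DMSO.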

Measured: outcome

CCc1ccccc1
inactive: all assays above
